Inhibition data for 61 compounds are collected here from PubChem BioAssay AID1578 (Sanford-Burnham Center for Chemical Genomics, 2009).

Molecules are shown by their SMILES. The campaign covered roughly 290,000 compounds. About 3,000 (1%) were called active. Cut-off read from the data, not from the text of the source: active = inhibition mostly above about 36% (no sharp cut-off); inactive = mostly below about 34%. The list comes from a sample in which actives are over-represented; it also holds similar structures and randomly drawn compounds.

This test can be described thus: inhibition of NOD1-driven NF-kB reporter – cell-based, luminescence, uHTS, primary screen (AID 1578).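 Note: HEK-293T reporter cells stimulated with the NOD1 agonist gamma-tri-DAP.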 To be noted: NOD1-driven NF-kB luciferase reporter cells, at 4 µM, active compounds read high. (In general: In a reporter assay the amount or activity of a reporter protein is the signal.)
For `CCCCCNC(=O)c1c[nH]c2ccc(S(=O)(=O)N3CCC4(CC3)OCCO4)cc2c1=O`, the inhibition (in general, the drop in the measured response relative to a control, in per cent) is -39.2% (inactive).
The result for `O=C(Nc1ccccc1C(=O)Nc1cccnc1)c1ccccc1` reads -11.8% (inactive).
The result for `Cc1ccc(C(=O)n2nc(-c3ccco3)nc2N)cc1` reads -20.6% (inactive); that for `CCOC(=O)C1=C(C)N=C2c3ccccc3C(=O)C2C1c1ccc(Br)cc1` (stereo unspecified), 72.4% (active); that for `N#Cc1c(-c2ccccc2)c(C#N)c2nc3ccccc3n2c1N`, 37.8% (inactive).
As for `Cc1ccc(S(=O)(=O)N2CCN(c3ccnc4cc(Cl)ccc34)CC2)cc1`, the inhibition is 16.3% (inactive).
The figure for `NC(=O)c1ccccc1NC(=O)Cc1cccs1` is -10.4% (inactive); for `O=c1nc(SCc2c(F)cccc2Cl)nc(-c2ccc(Cl)cc2)[nH]1` it is 9.8% (inactive).
Consider `CCN(CC)c1ccc(/C=N/NC(=O)Nc2nonc2N)cc1`, for which the inhibition is 58.7% (active).
The result for `Nc1cc(-c2ccc(Br)cc2)nc2cc(-c3ccccc3)nn12` reads -10.5% (inactive); that for `N=c1oc2ccc(Cl)cc2cc1C(=O)Nc1ccc(F)cc1`, -7.8% (inactive).
The figure for `COc1ccc2c(C)cc(SCC(=O)Nc3cc(C(N)=O)cc(C(N)=O)c3)nc2c1` is -7% (inactive).
The figure for `CC(=O)Nc1ccc(Br)c2ccccc12` is -4.6% (inactive).
On to `CC(C)N1C(=O)S/C(=C/c2ccc(Sc3nc4ccccc4[nH]3)o2)C1=O`, for which the inhibition was 50.1% (inactive).
The figure for `Cc1ccc(N(NC(=O)C(O)(c2ccccc2)c2ccccc2)C(=O)CCl)cc1` is 87.3% (active).
The result for `CC(C)(C)c1nnc(N/N=C/c2ccccc2O)n(N)c1=O` reads -45.8% (inactive); that for `Fc1ccc(-c2ccc(/C=N\n3cnnc3)o2)cc1Cl`, 1.3% (inactive).
The result for `O=c1c(Cl)c(NCCCO)cnn1-c1nc2ccccc2[nH]1` reads 10.3% (inactive); that for `CCC(NC(=O)NNC(=O)c1ccncc1)(C(F)(F)F)C(F)(F)F`, -3.5% (inactive).
In the case of `CC1CCc2c(sc3ncn(CC(=O)N=Nc4c(O)[nH]c5ccccc45)c(=O)c23)C1` (stereo unspecified), the inhibition was 4% (inactive).
The figure for `Cc1cccc(C)c1OCCN1C(=O)NC(C)(c2ccccc2)C1=O` (stereo unspecified) is -8.3% (inactive).
The result for `CCCn1c2ccccc2c2cnn(CC(=O)NC3CCCCC3)c(=O)c21` reads -26.9% (inactive); that for `O=C(CNCc1ccc(F)cc1)Nc1ccc(S(=O)(=O)N2CCOCC2)cc1`, -26.8% (inactive); that for `COc1ccc(-c2cc(=O)oc3cc(OC(=O)C4CCCCC4)ccc23)cc1`, 87.8% (active).
Regarding `Fc1cnc(N2CCN(c3ccccc3)CC2)nc1N1CCN(c2ccccc2)CC1`, the inhibition is 43.3% (inactive).
The figure for `CCOC(=O)c1ccccc1NC(=O)c1c(F)c(F)c(F)c(F)c1F` is -18.5% (inactive).
For `Cc1nnc(NC(=O)c2sc3ccccc3c2Cl)s1`, the inhibition is -46.1% (inactive).
The figure for `COc1ccc(O)c(/C=N/NS(=O)(=O)c2ccc(C)cc2)c1` is 1.6% (inactive).
For `CC1CN=C(N(C(=O)Nc2ccccc2)c2ccc(F)cc2)S1` (stereo unspecified), the inhibition was 1.6% (inactive).
Regarding `Cc1sc(NC(=O)CSc2nc(O)cc(=O)[nH]2)nc1-c1ccccc1`, the inhibition is -24.3% (inactive).
The result for `Cn1ncc(N=Cc2ccccc2)c1C(N)=O` reads -13.3% (inactive); that for `COc1ccc(CNC(=O)CN2CCN(c3cccc(C)c3C)CC2)cc1`, -3.6% (inactive); that for `O=C(NCCCn1ccnc1)/C(=C/c1ccccc1)NC(=O)c1ccccc1`, 32.8% (inactive).
The result for `CC1=NNC(=O)/C1=C\c1cn(-c2ccccc2)nc1-c1ccc(F)cc1` reads -39.1% (inactive).
The result for `Cc1cc(NCc2ccccc2)nc(-c2ccccc2O)n1` reads -41.6% (inactive); that for `c1ccc(SCc2cn(C[C@H]3CC[C@@H]([C@@H]4CC[C@H](Cn5cc(CSc6ccccc6)nn5)O4)O3)nn2)cc1`, 22.8% (inactive).
Regarding `O=S(=O)(CC(CN1CCCCC1)N1CCCCC1)c1ccccc1` (stereo unspecified), the inhibition was 9.2% (inactive).
The figure for `Cc1ccc(-c2nc(C=Nc3ccc(O)cc3)c(O)o2)cc1` is 57.6% (active).
The result for `Cc1ccc(CC(=O)NCc2ccc(Cl)cc2)cc1` reads -57.8% (inactive).
Regarding `N#C/C(=C(/O)c1ccccc1F)c1nc2cc(C(F)(F)F)ccc2s1`, the inhibition is -28.9% (inactive).
The result for `Cc1nn(-c2ccccc2Cl)c(Cl)c1/C=N/Nc1cccc(C(=O)O)c1` reads 19.9% (inactive).
The figure for `O=C(NCC1CCCO1)c1cccc(Oc2ccc([N+](=O)[O-])cc2)c1` (stereo unspecified) is -20.6% (inactive); for `O=C(CNC(=O)c1ccc2c(c1)OCO2)N/N=C/c1cccc([N+](=O)[O-])c1` it is -59.4% (inactive); for `Cc1cc(=O)c2ccc(C(F)(F)F)cc2[nH]1` it is -14.1% (inactive).
The result for `COc1ccc(-n2cc(CNC3CCN(C)CC3)c(-c3cccc(F)c3)n2)cc1` reads 14.5% (inactive); that for `Cc1cccc(OCC(=O)Nc2nc3ccc([N+](=O)[O-])cc3s2)c1`, 55.9% (inactive); that for `C/C(=N\NC(=O)c1ccccc1O)c1cccs1`, 69.7% (active).
Regarding `CCn1nc(NC(=O)c2cccnc2)c2cc3cccc(C)c3nc21`, the inhibition was -11.6% (inactive).
The result for `Clc1ccc(N/N=C/c2ccncc2)cc1Cl` reads -40.8% (inactive); that for `CSc1ccccc1C(=O)Nc1ccc2c(c1)CCC2`, -1% (inactive).
The result for `COc1ccc(Cl)cc1NC(=O)N(C)Cc1c(C)nn(C)c1C` reads -24.6% (inactive); that for `Brc1ccc(N/N=C(/N=Nc2nn[nH]n2)c2ccccc2)cc1`, 63.8% (active); that for `O=C(COC(=O)c1sc2cc(Cl)ccc2c1Cl)Nc1ncc(Cl)cc1Cl`, -10.9% (inactive).
As for `O=C(Nc1ncc([N+](=O)[O-])s1)c1ccc2c(c1)OCO2`, the inhibition was 69% (active).
The result for `CN=c1scc(-c2cccs2)n1/N=C/c1ccc(O)c(O)c1O` reads -24.6% (inactive).
The figure for `COc1ccc(OC(=O)N2CCOCC2)cc1` is -16.5% (inactive); for `O=C(NNc1cc(Cl)ccc1Cl)C1CCC1` it is -7.1% (inactive); for `O=C(O)c1ccccc1C(=O)Nc1cccc([N+](=O)[O-])c1` it is -0.9% (inactive).
For the compound `CCOc1ccc(-c2nnc(NC(=O)Cc3ccc(OC)cc3)o2)cc1`, the inhibition was -18.3% (inactive).
The result for `c1ccn2cc(-c3ccc4c(c3)OCCO4)nc2c1` reads 45.8% (active); that for `Cc1ccc(NC(=O)CN(C)CC(=O)Nc2c(C)cccc2C)c(Br)c1`, -5.8% (inactive).
